Most compounds without a hit are left out; they make up all but 8.9% or so of the library.
MCF10A rereplic = DNA re-replication induction in MCF 10a cells; MCF 10A DNA re-replication, Hoechst nuclear intensity, 48 h; Potency, µM (top dose mostly 46.1 µM), inactives show at the top dose activity, positive = re-replication, most hits filed as activators; 350,000 tested, 2.9% active; AID 624296; note: potency is the fitted concentration of half-maximal effect; % of control where 0% means no effect; nearly all actives have a fitted effect of over 50% in size
DRD3 antagonist = blocks the human D3 dopamine receptor; 360,000 tested, 2.5% active; max response, negative = inhibition, %; P35462; D3R cells, DiscoveRx beta-arrestin luminescence, antagonist mode; stronger effect = lower value; in the data active = max response below about -50%; inconclusive = no clear call, values can overlap the other calls; note: % is set by controls: 0 for no effect and ±100 for the full control effect
Target sequence (P35462 whole entry, looked up): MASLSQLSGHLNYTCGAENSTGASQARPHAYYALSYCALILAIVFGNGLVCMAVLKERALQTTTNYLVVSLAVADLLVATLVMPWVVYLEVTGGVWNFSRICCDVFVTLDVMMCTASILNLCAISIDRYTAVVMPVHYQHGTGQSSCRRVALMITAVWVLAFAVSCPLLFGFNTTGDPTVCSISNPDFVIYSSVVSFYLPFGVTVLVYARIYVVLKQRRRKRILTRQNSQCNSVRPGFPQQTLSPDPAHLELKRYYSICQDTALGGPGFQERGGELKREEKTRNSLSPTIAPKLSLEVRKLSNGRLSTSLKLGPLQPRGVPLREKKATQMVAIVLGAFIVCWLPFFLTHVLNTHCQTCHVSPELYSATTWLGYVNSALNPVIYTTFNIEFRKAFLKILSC
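Cells expressing the human receptor were seeded at 1500 cells/well, incubated overnight at 37 degrees C in 5% CO2, then exposed to library compounds with dopamine controls for 90 minutes at 37 degrees C before luminescent detection.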
KB-3-1 cytotox = kills parental KB-3-1 adenocarcinoma cells; KB-3-1 viability, CellTiter-Glo ATP luminescence, 72 h; Potency, µM (series often up to 46.1 µM), hits mostly cytotoxic; 400,000 tested, 1.4% active; note: potency is the fitted concentration of half-maximal effect; % is set by controls: 0 for no effect and ±100 for the full control effect; nearly all actives have a fitted effect of over 60% in size
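Viability of parental KB-3-1 cells, measured by CellTiter-Glo luminescence, followed a 72 h incubation at 37 °C with pinned compounds in phenol-red-free DMEM containing 10% FBS.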
SW480 rereplic = inducers of DNA re-replication in SW480 colon cancer cells. SW480 DNA re-replication, Hoechst DNA content imaging, 48 h. Potency, µM (doses to about 46.1 µM), without a hit: at the highest dose re-replication activation, actives largely listed as activators. 340,000 tested, 1.8% active. AID 624297; note: potency is the fitted concentration of half-maximal effect; % of control where 0% means no effect; nearly all actives have a fitted effect of over 55% in size
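Hoechst fluorescence of nuclei (405 nm excitation, 500-530 nm emission) measured by plate-scanning imager after 48 hr compound exposure at 37 C; re-replication scored as increased number of nuclei with elevated intensity.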
KB-V1 MDR tox = KB-V1 MDR subline cytotoxicity; KB-V1 MDR cells viability, CellTiter-Glo, 72 h; Potency, µM (top dose mostly 46.1 µM), actives largely listed as cytotoxic; 400,000 tested, 3.4% active; note: potency is the fitted concentration of half-maximal effect; % is set by controls: 0 for no effect and ±100 for the full control effect; nearly all actives have a fitted effect of over 60% in size
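Luminescent ATP read-out (CellTiter-Glo, 10 min) measures survival of drug-selected KB-V1 MDR cells after 72 h, 37 degrees C compound exposure. Medium: phenol-red-free DMEM, 10% FBS. Values from fitted concentration-response curves.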
D3 ag = activates the human D3 dopamine receptor | AID 652048 | D3R DiscoveRx beta-arrestin cells, luminescence, 90 min | 410,000 tested, 0.58% active | P35462 | max activation, %; in the data active = max activation above about 30%; note: 0% is about no effect
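Agonist-mode cell screen: cells plated at 1500/well and incubated overnight at 37 °C, then exposed to library compounds for 90 min at 37 °C. Detection reagent was added for 30–60 min at room temperature, and luminescence was read.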
An asterisk follows results filed as active; i = inactive; ? = inconclusive; . = no result shown; ! = not confirmed by another sample. Unless noted, calls come from the whole dose curve; as a rule, active = well fitted curve in the direction sought with a large enough effect; inconclusive = small, poorly fitted or top-dose-only effect, or another doubt; inactive = no such curve, though single readings can be large; an effect the other way counts as inactive or inconclusive.

SMILES | MCF10A rereplic | DRD3 antagonist | KB-3-1 cytotox | SW480 rereplic | KB-V1 MDR tox | D3 ag
Cc1ccc(-n2nc3ccc(NC(=S)NC(=O)/C=C/c4ccco4)cc3n2)cc1 | -1% | -3 | i | -7% | i | 1
O=C(COc1ccc(/C=N/NC(=O)c2cc3ccccc3o2)cc1Cl)Nc1ccccc1 | ? | -20 | 7.3µM* | 8% | 9.2µM* | 2
CCOC(=O)N1CCN(C(=O)CNC(=O)c2nn(-c3ccc(OC)c(Cl)c3)c(=O)c3ccccc23)CC1 | 5% | 60 | i | 9% | i | 9
O=C(Nc1ccc(F)cc1)N(Cc1ccco1)Cc1cc2cc3c(cc2[nH]c1=O)OCO3 | 18µM* | 0 | i | 5% | i | -4
O=C(C1CCN(Cc2ccccc2O)CC1)N1CCN(Cc2ccc3c(c2)OCO3)CC1 | 7% | -22 | . | -5% | . | -29
Cc1cc(OCCn2cc(C(=O)c3ccco3)c3ccccc32)ccc1Cl | . | . | i | . | i | 6
COc1ccc(C2=NOC(C(=O)NCc3cccs3)C2)cc1 (configuration not stated) | 9.2µM* | -4 | 6.5µM* | -3% | 2.9µM* | 1
Cc1ccc(C)c(NC(=O)c2nc(S(C)(=O)=O)ncc2N(Cc2ccc(C(C)(C)C)cc2)Cc2ccco2)c1 | . | . | i | . | i | -11
COc1cc([N+](=O)[O-])ccc1-c1ccc(/C=N\n2cnnc2)o1 | -5% | -17 | i | 3% | i | -6
COc1ccc(-c2c(-c3cc(OC)cc(OC)c3)n(C)c3ccc(-c4ccc5[nH]ccc5c4)cc23)cc1 | ? | 17 | 23µM* | -1% | i | 7
CCCCn1c(SCC(=O)N2CCC(C)CC2)nc2ccsc2c1=O | 12% | 11 | i | 2% | 1.2µM* | 30*
CC(C)(C)OC(=O)N1CCN(C(=O)Nc2ccc3c(c2)OCCO3)CC1 | -1% | -4 | i | 1% | ? | -2
COc1ccc(NS(=O)(=O)c2ccc(N3CCOCC3)c(NC(=O)c3ccc(OC)cc3)c2)cc1 | 5% | 0 | i | 1% | 18µM* | -7
CCN(CC)c1ccc2cc(-c3nc4ccccc4[nH]3)c(=O)oc2c1 | 4.1µM* | 19 | ? | 5.2µM* | ? | 8
Cc1ccc(S(=O)(=O)N2CCCCC2CCNC(=O)C(=O)NCC2CCCO2)cc1 (configuration not stated) | 0% | -2 | i | 4% | 5.8µM* | 2
O=C(Cn1cnc2c(nc3n2CCCCC3)c1=O)Nc1ccc(F)c(Cl)c1 | . | . | i | . | i | -7
CC(=O)Nc1ccccc1NC(=O)C/C(C)=N/NC(=O)c1ccc([N+](=O)[O-])c(Cl)c1 | ? | -58* | i | 0% | i | -6
CC(C(=O)Nc1ccccc1)n1nnc2sc3c(c2c1=O)CCCC3 (configuration not stated) | . | . | i | . | i | -14
COc1ccc(N2CCN(CC(O)COc3ccc(F)cc3)CC2)cc1 (configuration not stated) | 13% | -66* | i | 0% | i | -20
CCCCCCCCN1C(=O)[C@H](CC(=O)N2CCN(C(=O)C3CC3)CC2)C[C@@]2(C(=O)OC)CCCCC=C12 | . | 0 | i | . | ? | 7
Cc1ccc(C(=O)/C=C/c2ccccc2[N+](=O)[O-])cc1 | 16µM* | -11 | i | ? | i | -4
COc1ccc(CCC(=O)NCc2nc3cccnc3n2Cc2cccc(OC)c2)cc1 | . | . | . | . | . | -6
Cc1nn(CCc2nn[nH]n2)c2nc(-c3ccc(C4CCCCC4)cc3)cc(C(F)(F)F)c12 | 12µM* | 14 | i | -3% | i | 17
Cc1nc2sc(C(c3ccc(Cl)cc3)N3CCOCC3)c(O)n2n1 (configuration not stated) | ? | 26 | i | -1% | i | 0
Cn1cc(CN(CCCN2CCOCC2)C(=S)Nc2cccc(Cl)c2)c2ccccc21 | 23µM* | ? | i | 16µM* | i | -28
SMILES | MCF10A rereplic | DRD3 antagonist | KB-3-1 cytotox | SW480 rereplic | KB-V1 MDR tox | D3 ag
COC(=O)c1nc2nc(-c3cccs3)cc(C(F)(F)F)n2n1 | -10% | 20 | i | 0.52µM* | i | 5
CC(C)c1ccc(NC(=O)N2CCc3nc(NCc4cccc(Oc5ccccc5)c4)ncc3C2)cc1 | . | ? | ? | . | ? | 6
Cc1ccc(NC(=O)N2CCCC(c3nc(-c4ccc(F)cc4)no3)C2)cc1 (configuration not stated) | 0% | 39 | i | -5% | i | 17
CN(C)c1ncc(S(=O)(=O)c2ccccc2)c(-c2ccccc2Cl)n1 | -2% | -8 | i | 1% | 18µM* | 3
CC1(C)c2[nH]c3ccccc3c2C[C@H]2C(=O)N(Cc3ccccc3)C(=O)N21 | ? | . | i | -5% | i | .
Cc1ccc(CNC(=O)c2nnc(Cc3cccc(F)c3)o2)cc1 | . | . | i | . | i | -7
O=C(Nc1cnccn1)Nc1cccc(Cl)c1Cl | ? | 15 | ? | 4% | 12µM* | 6
COc1cc(O)c(C(CC(=O)N2CCC(Cc3ccccc3)CC2)c2ccc(OC)c(OC)c2)c(OC)c1 (configuration not stated) | . | . | i | . | ? | .
CNS(=O)(=O)c1cccc(C(=O)OCC(=O)c2cc(C)n(-c3ccc4c(c3)OCO4)c2C)c1 | 1% | 33 | ? | -2% | ? | -11
O=C1[C@H](Cc2ccccc2)NCCCC[C@@H](c2ccc(Cl)cc2)N1Cc1ccc(Cl)cc1 | ? | -5 | 12µM*! | ? | ? | 2
COc1cc(C)ccc1OCCSc1nc2ccc(NC(=O)c3cccs3)cc2s1 | . | . | i | . | i | 12
CCC[n+]1c(/C=C/c2c(OC)cc(OC)cc2OC)ccc2ccccc21 | . | . | 1.3µM* | . | i | .
COc1cc(C(=O)OC(C)c2ccc(F)cc2)ccc1OCC(=O)N1CCOCC1 (configuration not stated) | -1% | 2 | i | -1% | i | -7
O=C1c2ccc(-c3nc4ccccc4o3)cc2C(=O)N1Cc1ccccc1 | 6% | 4 | i | 3% | 7.3µM* | -3
S=C(NC1CCCC1)N1CCN(c2ccccn2)CC1 | 21% | -7 | i | -6% | 21µM* | -3
O=c1c2ccccc2cnn1Cc1n[nH]c(=S)n1-c1cc(Cl)cc(Cl)c1 | 0% | -57* | i | . | i | -7
CCn1c2ccccc2c2cc([N+](=O)[O-])ccc21 | 13% | -7 | ? | -99% | ? | 2
Cc1cccc(OCC(=O)Nc2c(C(=O)N3CCN(c4ccccc4F)CC3)oc3ccccc23)c1 | . | . | i | . | i | -6
CCOc1ccccc1Oc1nc(C)nc2c1oc1ccccc12 | . | . | ? | . | ? | 4
Cn1c(-c2ccccc2)c(C#Cc2ccc(N)cc2)c2ccccc21 | 12µM* | 1 | i | 9.2µM* | i | -13

Source: PubChem BioAssay
